The record followed here is PubChem BioAssay (EPA / NIEHS).

Inconclusive results are not listed. Where a structure was tested more than once in an assay, its records may differ in their call. Activity calls are given as the source filed them. How the source made its calls, unless noted: active means hit-call score of the fitted dose curve at least 0.9, where 1 is the maximum; inactive means score below 0.9.

Read-out in assay [1]: E-selectin (Homo sapiens) (UniProt P16581)
Description: BSK_SAg_Eselectin: BioMAP Diversity Plus: SAg Assay for Eselectin Biomarker Activity (AID 2283091). The conditions noted are these: primary human HUVEC with PBMC; actives raise or lower the signal. The method in brief:
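Co-culture: HUVEC + PBMC. Dose compound; 24 h. ELISA for E-selectin. Bidirectional fit vs DMSO.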

Read-out in assay [2]: Monokine induced gamma interferon (MIG), CXCL9 (gene 4283)
Description: BSK_SAg_MIG: BioMAP Diversity Plus: SAg Assay for Monokine induced gamma interferon (MIG) Biomarker Activity (AID 2283092). The note with it: primary human HUVEC with PBMC; actives raise or lower the signal. The method in brief:
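ELISA readout of MIG/CXCL9; primary human umbilical vein endothelial cells co-cultured with peripheral blood mononuclear cells; 24 h post-dose; gain/loss fit vs DMSO baseline.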

Assay [3] can be described thus: BSK_SAg_PBMCCytotoxicity: PBMC Cytotoxicity Assessment in the BioMAP Diversity Plus: SAg Assay (AID 2283093).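 Further: PBMC viability measured as Alamar Blue reduction fluorescence at 546/580 nm; fitted both ways against DMSO so a hit may be loss or gain of signal.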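 On AC50: PBMC superantigen activated with SEB plus TSST-1 one hour after compound addition.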 The conditions noted are these: primary human HUVEC with PBMC. A digest of the protocol: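 Compound added to 75,000 PBMC/well for 1 h; SEB and TSST-1 then added at 20 ng/mL final each; 90 h incubation; Alamar Blue 6 h; read 546/580 nm ex/em. Activity fitted bidirectionally relative to DMSO baseline.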

Read-out in assay [4]: Interleukin-8 (IL8), CXCL8 (gene 3576)
Description: BSK_SAg_IL8: BioMAP Diversity Plus: SAg Assay for Interleukin-8 (IL8) Biomarker Activity (AID 2283094). The note with it: primary human HUVEC with PBMC; actives raise or lower the signal. A digest of the protocol: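 ELISA read-out of IL-8 in a primary human vascular co-culture (umbilical vein endothelium plus PBMC), taken 24 h after compound addition. Values derive from bidirectional fits against DMSO negative controls.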

The nature of assay [5]: BSK_SAg_Proliferation: Cell Proliferation Assessment in the BioMAP Diversity Plus: SAg Assay (AID 2283095).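 Further: relative cell number as total protein by SRB absorbance in sub-confluent culture.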 The conditions noted are these: primary human HUVEC with PBMC. The method in brief: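 Cells (endothelium plus PBMC, human primary) were dosed with chemical, cultured 96 h, fixed in 10% TCA and stained with 0.1% SRB. Absorbance at 560 nm gave relative protein, fitted bidirectionally relative to DMSO.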

Assay [6] can be described thus: BSK_SAg_SRB: Viability Assessment in the BioMAP Diversity Plus: SAg Assay (AID 2283096).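 Further: cells read one day after compound addition; hits may be either gain or loss of signal compared with DMSO.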 The conditions noted are these: primary human HUVEC with PBMC. The method in brief: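 Total protein by sulforhodamine B staining, 24 h after dosing, in HUVEC–PBMC co-culture; DMSO-referenced bidirectional fitting.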
Assay [7] has as its target human CYP19A1, CYP19A1 (gene 1588) (UniProt P11511). Description: NVS_ADME_hCYP19A1: NovaScreen (NVS) CYP450-related Enzyme Activity (ADME) Assay for human CYP19A1 (AID 2283098; active means hit-call score of the fitted dose curve at least 0.9, where 1 is the maximum;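 on AC50: potency for inhibitors seen as loss of fluorescent enzyme signal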). A digest of the protocol: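 Biochem, cell-free; recombinant enzyme + specific substrate; fluorescence intensity at 0.5 h post-dose; 10 uM duplicate primary, conc. series for actives; acetonitrile = negative control/baseline; positive and negative controls on every plate.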

For assay [8], the target named is Cytochrome P450 2C19 (Homo sapiens) (UniProt P33261). Description: NVS_ADME_hCYP2C19: NovaScreen (NVS) CYP450-related Enzyme Activity (ADME) Assay for human CYP2C19 (AID 2283113; active means hit-call score of the fitted dose curve at least 0.9, where 1 is the maximum;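 on AC50: potency for inhibition seen as loss of fluorescent signal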). The method in brief:
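Fluorescence intensity was measured 1 hour after chemicals were added to insect-cell-derived recombinant CYP2C19 with fluorogenic substrate. Decreased signal versus acetonitrile control was taken as reduced enzyme activity; initial testing used 10 uM in duplicate.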

The target in assay [9] is human CYP2A6, CYP2A6 (gene 1548) (UniProt P11509). In words: NVS_ADME_hCYP2A6: NovaScreen (NVS) CYP450-related Enzyme Activity (ADME) Assay for human CYP2A6 (AID 2283099; active means hit-call score of the fitted dose curve at least 0.9, where 1 is the maximum). A digest of the protocol: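 Fluorescent substrate turnover by recombinant CYP2A6 (insect cell source), 0.5 h read. Screen: 10 uM, duplicate; threshold hits (e.g. 30% inhibition) → singleton concentration-response, top 20 uM. Positive and negative controls on every plate.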

Assay [10] has as its target human CYP2B6, CYP2B6 (gene 1555) (UniProt P20813). In words: NVS_ADME_hCYP2B6: NovaScreen (NVS) CYP450-related Enzyme Activity (ADME) Assay for human CYP2B6 (AID 2283101; active means hit-call score of the fitted dose curve at least 0.9, where 1 is the maximum). A digest of the protocol:
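Fluorescence-based enzyme activity of recombinant human CYP2B6, measured 1 h post-dose against acetonitrile vehicle baseline. Screened at a single concentration of 10 uM in duplicate before concentration-response follow-up.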

Assay [11] addresses human CYP1A2, CYP1A2 (gene 1544) (UniProt P05177). Description: NVS_ADME_hCYP1A2: NovaScreen (NVS) CYP450-related Enzyme Activity (ADME) Assay for human CYP1A2 (AID 2283102; active means hit-call score of the fitted dose curve at least 0.9, where 1 is the maximum;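 further: potency for inhibition since loss of fluorescence marks reduced CYP1A2 activity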). The method in brief: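 rec. hCYP1A2 (insect cells), cell-free; fluorogenic substrate; 0.5 h; FI read. Baseline = acetonitrile; signal loss = inhibition. 10 uM duplicate primary → conc. series for actives.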

Sequence of E-selectin (Homo sapiens) (P16581 whole entry, looked up): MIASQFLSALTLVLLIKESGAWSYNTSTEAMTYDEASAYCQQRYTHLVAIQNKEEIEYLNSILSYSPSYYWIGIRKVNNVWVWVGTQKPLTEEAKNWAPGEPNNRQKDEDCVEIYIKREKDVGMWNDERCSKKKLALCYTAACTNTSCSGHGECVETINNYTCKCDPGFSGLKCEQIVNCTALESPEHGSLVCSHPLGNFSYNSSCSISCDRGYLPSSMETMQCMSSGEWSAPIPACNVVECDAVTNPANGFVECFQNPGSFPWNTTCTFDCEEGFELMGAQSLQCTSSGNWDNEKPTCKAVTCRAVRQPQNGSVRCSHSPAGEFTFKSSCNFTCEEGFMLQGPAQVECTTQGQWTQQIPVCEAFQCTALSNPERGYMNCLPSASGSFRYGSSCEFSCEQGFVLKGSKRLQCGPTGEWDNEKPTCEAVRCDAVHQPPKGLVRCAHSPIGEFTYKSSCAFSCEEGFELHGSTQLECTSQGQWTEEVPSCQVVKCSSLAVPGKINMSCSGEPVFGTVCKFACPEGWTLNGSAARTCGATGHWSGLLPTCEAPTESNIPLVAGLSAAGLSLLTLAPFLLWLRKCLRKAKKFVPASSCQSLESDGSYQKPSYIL
Sequence of human CYP19A1, CYP19A1 (gene 1588) (P11511 whole entry, looked up): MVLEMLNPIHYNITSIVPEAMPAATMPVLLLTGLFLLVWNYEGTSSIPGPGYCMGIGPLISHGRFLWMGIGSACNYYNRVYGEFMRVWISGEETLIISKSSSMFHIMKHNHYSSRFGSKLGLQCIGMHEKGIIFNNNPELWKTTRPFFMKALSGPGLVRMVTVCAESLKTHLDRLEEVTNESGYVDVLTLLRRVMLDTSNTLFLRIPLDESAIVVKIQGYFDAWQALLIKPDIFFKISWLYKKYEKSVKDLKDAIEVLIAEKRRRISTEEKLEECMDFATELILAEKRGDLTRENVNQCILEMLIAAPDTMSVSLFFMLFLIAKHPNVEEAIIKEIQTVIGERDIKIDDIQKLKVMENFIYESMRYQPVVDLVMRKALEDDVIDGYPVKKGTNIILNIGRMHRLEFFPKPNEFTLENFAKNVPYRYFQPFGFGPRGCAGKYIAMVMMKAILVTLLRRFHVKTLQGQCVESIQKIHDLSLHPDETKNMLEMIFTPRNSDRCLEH
Sequence of human CYP2A6, CYP2A6 (gene 1548) (P11509 whole entry, looked up): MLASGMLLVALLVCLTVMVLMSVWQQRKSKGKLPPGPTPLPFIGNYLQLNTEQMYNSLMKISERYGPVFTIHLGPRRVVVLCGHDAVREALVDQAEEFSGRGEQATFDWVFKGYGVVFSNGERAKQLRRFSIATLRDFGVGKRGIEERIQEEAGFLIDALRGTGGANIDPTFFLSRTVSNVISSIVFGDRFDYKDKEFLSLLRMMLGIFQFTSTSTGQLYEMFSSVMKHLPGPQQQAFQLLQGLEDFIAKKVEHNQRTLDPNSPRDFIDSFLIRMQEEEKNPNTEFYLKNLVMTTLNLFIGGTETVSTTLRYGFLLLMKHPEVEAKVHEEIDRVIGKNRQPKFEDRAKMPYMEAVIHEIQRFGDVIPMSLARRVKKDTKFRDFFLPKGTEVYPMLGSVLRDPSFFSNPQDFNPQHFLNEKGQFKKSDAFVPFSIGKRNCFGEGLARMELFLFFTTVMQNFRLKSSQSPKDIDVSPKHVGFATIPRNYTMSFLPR
Sequence of human CYP2B6, CYP2B6 (gene 1555) (P20813 whole entry, looked up): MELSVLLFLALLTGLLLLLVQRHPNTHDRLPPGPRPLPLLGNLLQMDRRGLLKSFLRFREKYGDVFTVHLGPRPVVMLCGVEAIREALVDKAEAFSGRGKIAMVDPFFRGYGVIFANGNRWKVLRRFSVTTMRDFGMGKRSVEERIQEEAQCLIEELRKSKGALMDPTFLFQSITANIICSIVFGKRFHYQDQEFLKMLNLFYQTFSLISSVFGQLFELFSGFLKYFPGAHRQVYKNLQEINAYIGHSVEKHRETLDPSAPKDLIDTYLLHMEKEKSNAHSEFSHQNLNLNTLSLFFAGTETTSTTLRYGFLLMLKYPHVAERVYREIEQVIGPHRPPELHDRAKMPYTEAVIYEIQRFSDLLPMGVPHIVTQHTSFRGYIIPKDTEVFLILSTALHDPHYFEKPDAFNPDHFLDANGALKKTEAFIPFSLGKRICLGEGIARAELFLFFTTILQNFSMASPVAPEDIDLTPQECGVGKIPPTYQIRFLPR
Sequence of human CYP1A2, CYP1A2 (gene 1544) (P05177 whole entry, looked up): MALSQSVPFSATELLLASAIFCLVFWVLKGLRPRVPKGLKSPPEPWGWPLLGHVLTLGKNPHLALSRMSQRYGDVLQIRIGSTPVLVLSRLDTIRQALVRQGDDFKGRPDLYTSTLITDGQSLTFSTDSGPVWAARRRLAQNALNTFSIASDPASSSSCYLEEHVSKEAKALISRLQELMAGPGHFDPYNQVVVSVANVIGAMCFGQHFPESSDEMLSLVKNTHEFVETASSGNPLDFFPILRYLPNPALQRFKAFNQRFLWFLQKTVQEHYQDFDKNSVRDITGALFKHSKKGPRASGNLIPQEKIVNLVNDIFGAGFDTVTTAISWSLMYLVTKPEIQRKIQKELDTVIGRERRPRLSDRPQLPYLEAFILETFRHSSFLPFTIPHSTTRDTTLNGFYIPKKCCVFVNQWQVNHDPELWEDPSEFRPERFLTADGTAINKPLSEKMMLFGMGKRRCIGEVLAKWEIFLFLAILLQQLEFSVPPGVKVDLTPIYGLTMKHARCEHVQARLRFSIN

In the case of `O=[N+]([O-])c1ccc(Cl)c(Cl)c1`, the result in assay [1], in [2], in [3], in assay [4], in assay [5] and in [6] was inactive.
For the compound `Nc1ccc(Cl)cc1`, the outcome in [1], in assay [2], in assay [3], in assay [4], in assay [5] and in assay [6] was inactive.
On to `CCOP(=S)(OCC)SCSc1ccc(Cl)cc1`, for which the half-maximal activity concentration (AC50) in [1] was 20 µM (active); in [3], 13 µM (active); in [4], 20 µM (active); in assay [5] it was 14.2 µM (active). Further, the outcome in assay [2] and in assay [6] was inactive.
As for `O=C(O)C=CC(F)(C(F)(F)F)C(F)(F)F`, the result in assay [1], in assay [2], in [3], in [4], in [5] and in [6] was inactive.
As to `COP(N)(=S)OC`, the result in assay [1], in assay [2], in [3], in assay [4], in assay [5] and in [6] was inactive.
For the compound `CCCN(CCC)c1c([N+](=O)[O-])cc(C(C)C)cc1[N+](=O)[O-]`, the AC50 in assay [1] was 30.3 µM (active); in [3], 13.9 µM (active); in assay [4], 32.4 µM (active); in [5], 14.7 µM (active); in [6] it was 29.5 µM (active). In addition, in [2], the result was inactive.
On to `c1cc2c3c(cccc3c1)CC2`, for which the outcome in assay [1], in assay [2], in assay [3], in assay [4], in assay [5] and in [6] was inactive.
As to `CCCCCCCc1ccc(O)cc1`, the concentration at half-maximal activity (AC50) in assay [1] was 31.6 µM (active); in assay [2], 37.2 µM (active); in assay [3], 27.5 µM (active); in [4] it was 33.1 µM (active); in assay [5] it was 18.8 µM (active); in assay [6] it was 37.1 µM (active). Further, the concentration at half-maximal activity (AC50) in assay [7] was 5.15 µM (active). Also, the call in assay [7] and in [8] was inactive.
On to `COC(=O)C(F)(F)C(F)(F)OC(F)(C(F)(F)F)C(F)(F)OC(F)=C(F)F` (stereo not drawn), for which the result in assay [1], in [2], in assay [3], in assay [4], in assay [5] and in [6] was inactive.
In the case of `CCCCC(CC)COP(=O)(Oc1ccccc1)Oc1ccccc1` (stereo not drawn), the AC50 in [1] is 20 µM (active); in assay [3] it was 20 µM (active); in [4], 7.9 µM (active); in assay [5], 20 µM (active). Further, the result in assay [2] and in assay [6] was inactive.
Turning to `NC(=O)C(F)(F)C(F)(F)F`, the result in [1], in assay [2], in [3], in assay [4], in assay [5] and in assay [6] was inactive.
For the compound `CN(C)C(=O)Cl`, the outcome in [1], in assay [2], in assay [3], in assay [4], in assay [5] and in assay [6] was inactive. For the same compound, the call in [9] was inactive.
For `O=C(O)C(F)(F)C(F)(F)C(=O)O`, the outcome in assay [1], in assay [2], in assay [3], in assay [4], in assay [5] and in [6] was inactive.
For the compound `CC(C)(C)OOC(C)(C)C`, the outcome in [1], in assay [2], in [3], in assay [4], in assay [5] and in assay [6] was inactive.
For `CCCCc1ccccc1`, the result in assay [1], in [2], in assay [3], in assay [4], in assay [5] and in assay [6] was inactive.
As for `OCC(F)(F)OC(F)(F)C(F)(F)OC(F)(F)CO`, the result in [1], in [2], in [3], in assay [4], in assay [5] and in assay [6] was inactive.
Consider `Nc1ccc2ccccc2c1`, for which the half-maximal activity concentration (AC50) in assay [1] was 4.16 µM (active); in assay [10] it was 1.45 µM (active); in assay [11], 7.68 µM (active); in [8], 2.58 µM (active). The result in assay [2], in assay [3], in [4], in assay [5], in assay [6] and in assay [9] was inactive.
As to `c1ccc(OP(Oc2ccccc2)Oc2ccccc2)cc1`, the outcome in [1], in assay [2], in assay [3], in assay [4], in [5] and in [6] was inactive.
For the compound `ClC(Cl)c1ccccc1`, the result in [1], in assay [2], in [3], in [4], in assay [5] and in assay [6] was inactive.
For `O=C(O)C(F)(F)OC(F)(F)C(F)(F)OC(F)(F)F`, the result in assay [1], in assay [2], in [3], in assay [4], in [5] and in assay [6] was inactive.
Consider `N#Cc1cc([N+](=O)[O-])ccc1N`, for which the result in assay [1], in assay [2], in [3], in [4], in assay [5] and in assay [6] was inactive.
On to `c1nc[nH]n1`, for which the outcome in [1], in [2], in [3], in assay [4], in [5] and in assay [6] was inactive.
Take `Cc1cccc(N)c1`: the result in assay [1], in assay [2], in assay [3], in assay [4], in assay [5] and in [6] was inactive.
With `COP(=O)(CCC(=O)NCO)OC`, the result in assay [1], in [2], in assay [3], in assay [4], in assay [5] and in assay [6] was inactive.
As for `CCC(C)(C)c1ccc(O)cc1`, the outcome in assay [1], in assay [2], in [3], in assay [4], in [5] and in assay [6] was inactive. In [9], the result was inactive. For the same compound, the AC50 in [10] was 10 µM (active).
With `CCOS(=O)(=O)OCC`, the result in assay [1], in assay [2], in assay [3], in assay [4], in assay [5] and in assay [6] was inactive.
For `O=C(O)C(F)(OC(F)(F)C(F)(F)C(F)(F)F)C(F)(F)F` (stereo not drawn), the result in assay [1], in assay [2], in assay [3], in [4], in [5] and in assay [6] was inactive. For the same compound, the AC50 in [4] was 9.29 µM (active).
